The structures appear in SMILES notation. Out of some 52,000 compounds screened, about 4,300 (8.3%) were called active. Cut-off read from the data, not from the text of the source: active = survival mostly below about 52% (no sharp cut-off); inactive = mostly above about 56%. Only a selection was taken, and actives are over-represented in it overall.

This assay has as its system DeltatarO mutant. The assay can be described thus: growth inhibition of S. aureus wild type versus tarO mutant, primary screen, teichoic acid synthesis inhibitors, RN4220, OD600 (AID 463173). To be noted: OD600, 18 h, stronger effect = lower value, screened at 18.75 µg/mL (by protocol).
As to `O=C(CSc1oc(-c2ccco2)nc1S(=O)(=O)c1ccc(Br)cc1)c1ccc(Cl)cc1`, the survival was 52% (inactive). Next, `CCc1cnc2c(c1SCC(=O)NCc1ccc(F)cc1)c(=O)n(C)c(=O)n2C`: 119% (inactive). Next, `COc1cccc(-c2cc(C(=O)NCCc3ccc(OC)c(OC)c3)no2)c1`: 173% (inactive). Next, `Cc1cccc(NC(=O)CC2Nc3cccc4cccc(c34)NC2=O)c1` (stereo unspecified): 64% (inactive); `Cc1ccc(C(=O)c2cn(Cc3c(F)cccc3Cl)c3nc(C)ccc3c2=O)cc1`: 62% (inactive); `CCc1cc(C(=O)NC(C)c2ccccc2)no1` (stereo unspecified): 60% (inactive). For the molecule `Oc1c(C(c2ccc(Cl)cc2)N2CCC3(CC2)OCCO3)sc2nc(-c3ccco3)nn12` (stereo unspecified), the survival is 32% (active). Next, `Cc1ccccc1OCCSc1nnc(-c2cccs2)o1`: 106% (inactive); `CCN(CC)CCN(C(=O)c1ccc(C(=O)OC)cc1)c1nc2ccc(Cl)cc2s1`: -4% (active).

Turning to `CCOC(=O)C1CCN(C(c2cccc(F)c2)c2c(O)cc(C)n(CCOC)c2=O)CC1` (stereo unspecified), the survival was 135% (inactive). In the case of `COc1ccc(S(=O)(=O)NNC(N)=S)cc1`, the survival is 100% (inactive). On to `COc1ccc(CC2C(=O)Nc3ccc(Br)cc32)cc1OC` (stereo unspecified), for which the survival is 82% (inactive). Next, `COC(=O)c1ccccc1NC(=O)Cn1c(=O)n(CCCCC(=O)NCc2ccc3c(c2)OCO3)c(=O)c2ccccc21`: 67% (inactive); `CCOc1ccccc1NC(=O)Cn1nnc2sc3c(c2c1=O)CCC(C(C)(C)C)C3` (stereo unspecified): 106% (inactive); `O=S(=O)(Nc1nc2n(n1)C(c1ccccc1)C=C(c1ccc(Cl)cc1)N2)c1ccccc1` (stereo unspecified): 47% (active). Next, `Cc1ccc(NCc2cccn2-c2nnc(N3CCCCCC3)s2)cc1`: 78% (inactive). Next, `COc1ccccc1N1CCN(C(=O)c2cn(C)c3ccc(S(=O)(=O)N4CCOCC4)cc3c2=O)CC1`: 84% (inactive); `COc1ccc(OCC(O)Cn2c(=N)n(CCN3CCCCC3)c3ccccc32)cc1` (stereo unspecified): 46% (inactive). Regarding `Cc1nn2c(=O)cc(COC(=O)COc3ccccc3C)nc2s1`, the survival was 101% (inactive). With `c1ccc(-c2nc(N3CCCCC3)c3ccccc3n2)cc1` the figure was 96% (inactive); with `Cc1cc(S(=O)(=O)Nc2ccc(O)c(Sc3nc4ccccc4s3)c2)ccc1Cl`, -1% (active).

For the molecule `Cc1cc(NS(=O)(=O)c2ccc(NC(=O)COc3ccc(Br)cc3C)cc2)no1`, the survival was 32% (active).

Regarding `Cc1noc2ncnc(N3CCCC(C(=O)Nc4cccc(C(F)(F)F)c4)C3)c12` (stereo unspecified), the survival was 93% (inactive). Turning to `Cc1ccc(OCC(=O)Nc2nc(-c3ccc(Br)cc3)ns2)cc1`, the survival was 72% (inactive). Next, `Cc1nc2nc(SCC(=O)NCCc3ccc(Cl)cc3)nn2c(C)c1Cc1ccccc1Cl`: 99% (inactive); `Cc1c(Cl)cccc1-n1ncc(C(=O)NC2CCCCC2)c1C1CCN(C(=O)OC(C)(C)C)CC1`: 94% (inactive). Next, `COc1ccc(N(CC(C)C)S(=O)(=O)c2nnc(NC(=O)c3cccs3)s2)cc1`: 42% (active); `O=C(COc1ccccc1Cl)Nc1ccc(Cl)c(-c2nc3ccccc3o2)c1`: 51% (inactive); `COc1ccc(/C=C/c2nc(C#N)c(NC3CCCCC3)o2)cc1OC`: 36% (active). With `Cc1ccccc1-c1nc(CN2CCCC(C(=O)NCc3ccc(Cl)cc3)C2)c(C)o1` (stereo unspecified) the figure was 61% (inactive); with `Cn1cnc(S(=O)(=O)N2CCCC(C(=O)NCc3ccccc3Cl)C2)c1` (stereo unspecified), 99% (inactive). As for `CCOc1ccc(Cn2nnc3c(=O)[nH]c(C4CCN(C(=O)c5ccccc5)CC4)nc32)cc1`, the survival was 4% (active). Next, `Cc1cc2oc(C(=O)Nc3c(C(=O)Nc4ccccc4)oc4ccccc34)cc(=O)c2cc1C`: 106% (inactive). Next, `CCOC(=O)c1c(-c2ccc(OC)cc2)oc2ccc(OCc3ccc(Br)cc3)cc12`: 63% (inactive). With `Cc1cccn2c(=O)cc(CSc3nnc(NC(=O)COc4ccccc4)s3)nc12` the figure was 84% (inactive); with `CC(C)Oc1ccc(C(=O)N(Cc2ccc(N(C)C)cc2)C2CCS(=O)(=O)C2)cc1` (stereo unspecified), 54% (inactive).

On to `COc1cccc(-n2c(SCC(=O)N3CCCCC3)nc3c([nH]c4ccccc43)c2=O)c1`, for which the survival was 20% (active). With `CCOc1ccccc1NC(=O)c1ccc(F)c(S(=O)(=O)N2CCN(c3ccc(F)cc3)CC2)c1` the figure was 76% (inactive). Next, `O=C(NC1CCCCCC1)c1cc2c(Cl)nc3ccccc3c2s1`: 116% (inactive); `Cn1c(=O)c2c(nc(N3CCOCC3)n2Cc2ccccc2F)n(C)c1=O`: 71% (inactive).

`CN1C(=O)Cc2cc(S(=O)(=O)NCCc3ccccc3)ccc21`: the survival is 123% (inactive). For `COc1ccc2oc(-c3cccc(F)c3)cc(=O)c2c1`, the survival is 99% (inactive). Next, `COCCn1c(=N)c(C(=O)NCc2ccco2)cc2c(=O)n3cc(C)ccc3nc21`: 69% (inactive); `CSc1cccc(NS(=O)(=O)c2ccc3[nH]cc(C(=O)N4CCCC4)c(=O)c3c2)c1`: 91% (inactive); `CCN(CCCNC(=O)c1cc2cc3ccc(C)cc3nc2s1)c1ccccc1`: 126% (inactive). Next, `O=C(NCc1ccccc1)C(=O)NCC(c1ccco1)S(=O)(=O)c1ccccc1` (stereo unspecified): 76% (inactive); `COCCNc1ccc(-c2nc(-c3ccncc3)no2)cc1[N+](=O)[O-]`: 77% (inactive); `Cc1ccc(-c2nc(C(=O)NCc3ccc(Cl)cc3)c3n2CCCCC3)cc1`: 56% (inactive). Consider `CCN(C(=O)CCc1nc(-c2ccc(C)cc2)no1)c1cccc(Cl)c1`, for which the survival is -5% (active).

As for `CC(C)c1ccc(NC(=O)C(C)N(c2ccccc2)S(C)(=O)=O)cc1` (stereo unspecified), the survival is 65% (inactive).

On to `Cc1nc(N2C(=O)c3oc4ccccc4c(=O)c3C2c2cccc(OCCC(C)C)c2)sc1C` (stereo unspecified), for which the survival is 59% (inactive). With `CCOC(=O)C1CCCN(C(=O)c2c(C)nn(-c3ccc(F)cc3)c2-n2cccc2)C1` (stereo unspecified) the figure was 113% (inactive); with `CCOC(=O)c1ccc(NC(=O)CN(Cc2ccc(C)cc2)S(=O)(=O)c2ccc(C)cc2)cc1`, 58% (inactive); with `CCN(CC)c1ccc(NC(=O)Cn2ncc3c(C)n(Cc4ccccc4F)c(C)c3c2=O)c(C)c1`, 79% (inactive). Consider `COCCCNC(=O)c1ccc(-n2c(-c3ccccc3)cc3c2CCCCC3)cc1`, for which the survival was 39% (active).

With `CCOc1ccccc1NC(=O)c1cc(S(=O)(=O)NC2CCCC2)ccc1F`, the survival is 81% (inactive). Next, `CC(C)Oc1ccc(CNS(=O)(=O)c2cnc(N)nc2)cc1`: 115% (inactive); `CCN(c1ccccc1)S(=O)(=O)c1ccc(NC(=O)c2nc(SC(C)C)ncc2Cl)cc1`: 44% (active); `COc1cc2c(C(=O)N(C)c3cc(Cl)ccc3OC)cn(CC(C)C)c(=O)c2cc1OC`: 48% (active).

`CCc1ccccc1N(C)C(=O)c1cc2c(=O)oc3ccccc3c2s1`: the survival is 42% (inactive). With `CCOc1cccc(C2c3[nH]c4ccccc4c3CCN2C(=O)CSc2ccccc2)c1` (stereo unspecified) the figure was 71% (inactive); with `CC1Cc2ccccc2N1C(=O)CSc1nnnn1Cc1ccccc1` (stereo unspecified), 91% (inactive); with `O=C(Nc1ccc(Cl)cc1)c1cc2c(-c3ccccc3)nn(-c3ccccc3)c2s1`, 51% (inactive). Next, `Cc1c(C(=O)N2CCC(C)CC2)c(S(=O)(=O)Nc2ccc(OC(F)(F)F)cc2)c(C)n1C`: 91% (inactive); `Cn1cnc(S(=O)(=O)N2CCC(C(=O)Nc3ccc(C#N)cc3)CC2)c1`: 107% (inactive). With `Cc1nc(SCC(=O)Nc2ccccc2C)cc(-c2ccccc2)n1` the figure was 53% (inactive); with `COc1cccc(C(=O)CC2(O)C(=O)N(Cc3ccccc3)c3ccccc32)c1` (stereo unspecified), 175% (inactive); with `CCOC(=O)c1c(NC(=O)COc2cccc(C)c2C)sc2c1CCCCC2`, 64% (inactive).

Regarding `CCCCn1c(NCc2ccc(N(C)C)cc2)nc2ccccc21`, the survival is 52% (inactive). With `Cc1ccc(Oc2nc3c(c(=O)n(Cc4ccccc4Cl)c(=O)n3C)n2C)cc1C` the figure was 61% (inactive); with `COc1ccc(NC(=O)COc2ccc(-c3nn(C)c(=O)c4ccccc34)cc2)cc1`, 75% (inactive); with `COc1ccc(OCC(=O)Nc2cc(-c3ccccc3F)nn2-c2ccccc2)cc1`, 92% (inactive).

Take `Cc1ccc(S(=O)(=O)c2nc(-c3ccccc3Cl)oc2N2CCCCCC2)cc1`: the survival is 25% (active). Next, `Cc1ccc(Cl)cc1NC(=O)CN1C(=O)CSc2ccc(S(=O)(=O)N3CCCC3)cc21`: 97% (inactive); `COc1ccc(Cn2c(=O)[nH]c3cc(C(=O)N4CCN(c5cc(C)ccc5C)CC4)ccc3c2=O)cc1`: 73% (inactive). Consider `COc1ccc(Cn2c(=O)c3oc4ccccc4c3n(Cc3ccccc3)c2=O)cc1`, for which the survival was 82% (inactive). `Cc1ccc(C(=O)c2cn(Cc3cccc(Cl)c3)c3nc(C)ccc3c2=O)cc1`: the survival was 60% (active). With `CCSc1nnc(NC(=O)c2cc(=O)c3cc(C)ccc3o2)s1` the figure was 86% (inactive). With `CCc1ccccc1NC(=O)CN(c1ccc(OC)cc1)S(=O)(=O)c1c(C)n[nH]c1C` the figure was 74% (inactive).

With `COc1ccc(CNc2nc(-c3ccc(OC)cc3)cc(C(F)(F)F)n2)cc1`, the survival is -2% (active). With `Cc1ccccc1OCC(=O)Nc1nnc(S(=O)(=O)N(C)c2ccccc2)s1` the figure was 67% (inactive); with `NCCSC1CC(=O)N(c2ccc(Cl)cc2)C1=O` (stereo unspecified), 88% (inactive).

Regarding `O=C(c1ccc(CS(=O)c2ccccc2Cl)o1)N1CCN(c2cccc(Cl)c2)CC1` (stereo unspecified), the survival is 51% (active). With `CC1=C(c2ccc(Cl)cc2)S(=O)(=O)N=C1N1CCC(C(=O)NCCc2ccco2)CC1` the figure was 81% (inactive); with `CCN1c2ccccc2-c2nc(SCC(=O)Nc3cc(F)ccc3F)ncc2S1(=O)=O`, 118% (inactive); with `Cc1cc(C)c(NC(=O)CSc2nc(=O)n(Cc3cccnc3)c3c2CCC3)c(C)c1`, 104% (inactive).

As to `O=C(N=Nc1c(O)[nH]c2ccccc12)C1C2CCCCC21` (stereo unspecified), the survival was 95% (inactive). Next, `CCOC(=O)c1cnc2c(OC)cccc2c1Nc1cccc(O)c1`: 61% (inactive). `COc1ccc(O)c(-c2cn[nH]c2-c2cccs2)c1`: the survival was 89% (inactive). Next, `CN(C(=O)c1nn(C)c2c1CS(=O)(=O)c1ccccc1-2)c1cccc(Cl)c1`: 64% (inactive). Next, `Cc1ccc(C)c(NC(=O)Cn2cc(C(=O)c3ccco3)c3ccccc32)c1`: 64% (inactive).

The values are drawn from PubChem BioAssay AID463173 (ICCB-Longwood Screening Facility, Harvard Medical School, 2010).
